Experimental data published in PubChem BioAssay (NCI).
Where “and” joins values, the source holds several entries; their conditions need not be identical. Equal values may be shown once. This is part of a sample that, as a whole, favours compounds with a hit. Of some 83,000 tested, about 20% had one in any assay.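 Cell lines were cultured in 96-well plates, exposed to a single compound concentration, and assessed for percent growth 48 hours later.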 Unmarked numbers belong to inactive results. Calls of active or inactive are those of the source. The calls were made as follows: active = growth percent below 10; inactive = the rest.

Each molecule was assayed on SK-MEL-5 melanoma (assay: NCI-60 one-dose screen, 48 h (100 = growth as untreated, 0 = no growth, -100 = all killed)). Details: 10 µM unless noted.
`CCc1ccccc1-c1nc(CN[C@@H]2C[C@@H]3C[C@H]([C@H]2C)C3(C)C)c(C)o1` was tested, and the growth was -94.3% (active). For `Cc1ccccc1Nc1nnc(-c2c[nH]c3ccccc23)o1`, the growth was -17% (active). `Cc1ccc(/C=C/C(=O)c2ccc(S(=O)(=O)NCCNc3nc(N(C)C)nc(N4CCOCC4)n3)cc2)cc1` showed a growth of 89%. Work on `COC(=O)c1c(C(=O)OC)c2ccc3c4ccccc4ccc3n2c1C(=O)C(C)Br` (stereo not drawn) yielded a growth of 24.4%. Molecule `COc1cc(CNC(=O)C[C@H](C)CCC=C(C)C)ccc1OCc1cn(-c2ccc(Cl)cc2Cl)nn1` has a growth of 60.4%. In the case of `Cc1cc(C(NC(=O)C2CC3(CC(Nc4cccc5c4C(=O)N(C4CCC(=O)NC4=O)C5=O)C3)C2)c2ccc3c(c2)OC(F)(F)O3)c(O)c2ncccc12` (stereo not drawn), the growth is reported as -64.5% (active). `O=C(CSc1nnc(-c2ccc(-c3nc4ccc(Cl)cc4[nH]3)cc2)o1)Nc1ccc(Br)cc1` was tested, and the growth was -6.99% (active). In the case of `COc1ccc(-c2nc3ccccc3n2CC(=O)N=Nc2c(O)[nH]c3ccc(OC)cc23)cc1`, the growth is reported as 22.9%. With `Nc1cccc(-n2c(COc3ccc(I)cc3)nc3ccccc32)c1` the growth was 60% and 99.8%. `COC(=O)c1cc(C(=O)C(Br)Br)n2c1ccc1c3ccccc3ccc12` showed a growth of 61.7%. `O=C(NN1C(=O)/C(=C/C=C/c2ccc([N+](=O)[O-])o2)SC1=S)c1ccc([N+](=O)[O-])cc1` was tested, and the growth was -100% (active). `Cc1ccc2nc(NC(=O)Nc3cccc(Cl)c3)sc2c1` showed a growth of 97.2%. Molecule `O=C1/C(=C/c2cccc3c2OCO3)Cc2c(F)cc(Br)cc21` has a growth of 101%. Molecule `CC(C)(C)C(=O)C1CC(C#N)=C2C=Cc3c(ccc4ccccc34)N21` (stereo not drawn) has a growth of 91.1%. With `Cc1ccc(C(=O)Nc2cc(-c3ccncc3)cc(C(F)(F)F)c2)cc1C#Cc1cnc2cccnn12` the growth was 34.4%. `CCOc1ccc(-c2cc(-c3cc(C(C)C)c(O)cc3C)nn2-c2ccc(S(N)(=O)=O)cc2)cc1` showed a growth of 26.3%. `N#Cc1ccc(C(=O)CSc2nc3c(c(Nc4ccc(S(N)(=O)=O)cc4)n2)CCC3)cc1` was tested, and the growth was 71.9%. In the case of `COc1ccc2c(c1)C(Sc1ccc(Cl)cc1)c1c(nc(N)c(C#N)c1N)O2` (stereo not drawn), the growth is reported as 36.5%. For `Fc1ccccc1CNc1nc(SCCN2CCOCC2)nc2c1cnn2CC(Cl)c1ccc(Br)cc1` (stereo not drawn), the growth was -76% (active). `COc1ccc(-c2nnc3c(/C=C/c4ccc(Br)cc4)nc4ccccc4n23)cc1` showed a growth of 49.4%. For `Cc1nn(-c2ccccc2)c2ncn(CC(=O)N/N=C/c3ccccc3O)c(=O)c12`, the growth was 28.9%. In the case of `CCOC(=O)c1ccc(NC(=S)NC(=O)c2cccc(NC(=O)c3ccc(C)cc3)c2)cc1`, the growth is reported as 85.8%. For `COc1cc(/C=C/C(=O)c2cnn(-c3cc(=O)[nH]c4ccc(Cl)cc34)c2C)cc(OC)c1OC`, the growth was -88.9% (active). In the case of `Cc1[nH]nc2ccc3nc(-c4cnn(CCO)c4)c4c(c3c12)CCCC4`, the growth is reported as 31.7%. With `CCC1(OC(=O)c2ccccc2SSCCOC(=O)CCCCC2SCC3NC(=O)NC32)C(=O)OCc2c1cc1n(c2=O)Cc2cc3ccccc3nc2-1` (stereo not drawn) the growth was 21.1%. Molecule `CN(C)c1nc(NCCNS(=O)(=O)c2ccc(C(=O)/C=C/c3ccc(Cl)cc3)cc2)nc(N2CCOCC2)n1` has a growth of 46.2%. For `C[C@@H]1CN(c2ccc3ncc(C#Cc4cncc(C(=O)Nc5ccc(CN6CCN(C)CC6)c(C(F)(F)F)c5)c4)n3n2)C[C@@H](C)O1`, the growth was -99.6% (active). `O=C1Nc2ccccc2/C1=C\c1ccc(OCC(=O)c2ccc(Br)cc2)cc1` showed a growth of 28.9%. Work on `COc1ccc(NC(=O)NN2C(=O)c3ccccc3N(C)C2c2ccc(OC)cc2)cc1` (stereo not drawn) yielded a growth of 92.6%. `COc1ccc2c(c1)N=c1c-2cc2c(O)[nH]c(=S)n2c1=O` showed a growth of 13.5%. For `CCC(=O)c1c2c(c3ccc4c5ccccc5ccc4n13)C(=O)c1ccccc1C2=O`, the growth was -23.6% (active). In the case of `CC1=C(C(=O)Nc2ccccc2)C(c2cccc(Cl)c2Cl)n2c(nc3ccccc32)N1` (stereo not drawn), the growth is reported as 46.7%. `COc1cc(/C=N/NC(=O)c2ccc(OCc3nc4ccc(C)cc4[nH]3)cc2)cc(OC)c1OC` was tested, and the growth was 18.3%. For `Cc1ccc(C2CC(c3ccc(NC(=S)Nc4ccccc4)cc3)=NN2c2ccc(S(N)(=O)=O)cc2)cc1` (stereo not drawn), the growth was 27.9%. `Nc1cc2ccccc2c(=O)n1NC(=O)c1ccc(Br)cc1` showed a growth of 88.1%. `COc1cc(C2CC(c3ccc(S(=O)(=O)NCCNc4nc(N(C)C)nc(N5CCOCC5)n4)cc3)=Nc3c(N)nc(N)nc3N2)cc(OC)c1OC` (stereo not drawn) gave a growth of 91.4%. With `Cn1cc(-c2cc(N)n3nc(-c4c[nH]c5ccccc45)cc3n2)c2ccccc21` the growth was -92.5% (active). `COc1ccc2[nH]c(=O)c(CSc3ccccc3Nc3nccc(-c4ccc(C(F)(F)F)cc4)n3)cc2c1` gave a growth of 48.8%.
